# Measured values published in PubChem BioAssay.
# Values joined by “and” are separate entries in the source; they are usually repeats but may differ in a detail not shown here. Identical values can stand only once. For some assays here: Results with a measured potency or affinity are listed apart. Active and inactive are the calls of the source.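 Rule for the calls, unless noted: active = at least 20% inhibition of 6-phosphogluconate dehydrogenase activity; inactive = the rest.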
# Key:
# [1] = polyglutamine-triggered caspase-3 activation inhibitors, cell-based (AID 1583); conditions: polyglutamine-induced caspase-3 activation, cell assay; stronger effect = higher value;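 tested at 10 µM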
# [2] = suppressors of polyQ aggregation in yeast, 75Q-TubU reporter (AID 1593); conditions: Yeast 75Q polyglutamine aggregation reporter
# [3] = rescue of polyQ-huntingtin neuronal dysfunction in worms, whole organism, C. elegans mechanosensory neurons, N-terminal huntingtin (AID 1599); conditions: touch response, stronger effect = higher value
# [4] = inhibitors of mitochondrial cytochrome c release, biochemical, purified mitochondria (AID 1603); conditions: stronger effect = lower value;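 note: mouse liver mitochondria challenged with calcium chloride; signal normalized to the plate average as 100%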
# [5] = inhibitors of polyQ protein aggregation (AID 1604); conditions: polyglutamine-induced protein aggregation inhibition assay; stronger effect = higher value; tested at 2.5 µM
# [6] = enhancers of glutamate uptake in motor neurons, MN-1 cell line (AID 1612); conditions: MN-1 motor neuron cells, stronger effect = higher value;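 note: tested at 1 µM final; 0% = mean of DMSO vehicle wells on each plate; positive means more glutamate uptake than control and negative means less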
# [7] = reducers of polyQ inclusions in PC12 cells, cell-based, NGF-treated PC12, GFPQ80 (AID 1614); conditions: PC12 NGF-treated GFP-polyQ80 inclusion reduction;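 note: lower means fewer inclusions and 0 means no inclusions at all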
# [8] = suppressors of polyglutamine aggregation in yeast, 75Q-TubH (AID 1616); conditions: S. cerevisiae 75Q-TubH polyglutamine aggregation suppression; stronger effect = higher value
# [9] = circadian clock period modulators, cell-based, LOPAC library, luminescence reporter (AID 2774; call rule not given here;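 note: values are relative to mean of DMSO wells on each plate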); conditions: circadian reporter cells, at 7 µM, actives lie on both sides
# [10] = liver-stage malaria parasite growth inhibition, primary screen, cell-based, HepG2, luciferase luminescence, HepG2 viability (AID 624349; in the data active = parasite load remaining mostly below about 12%, no sharp cut-off; inactive = mostly above about 10%;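 note: 100% = mean of DMSO negative control wells on the same plate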); conditions: P. berghei liver stage in HepG2, luciferase luminescence, concentration not given here; parasite load remaining: stronger effect = lower value; viability: measured here: HepG2 viability without parasites
# [11] = system: Hepatitis C virus NS3 helicase; test: HCV NS3 helicase inhibitors, primary screen, biochemical, fluorescence polarization, LOPAC1280 library (AID 687035; in the data active = inhibition above about 37%); conditions: Purified HCV NS3 helicase, Cy5-dT15 ssDNA binding fluorescence polarization; stronger effect = higher value; concentration not given here
# [12] = target: 6-phosphogluconate dehydrogenase, decarboxylating (Homo sapiens) (UniProt P52209); test: 6PGD enzyme inhibitors, primary screen, biochemical, human, recombinant enzyme, NADPH absorbance (AID 1159550); conditions: recombinant 6PGD, NADPH absorbance 341 nm; at 10 µM; stronger effect = higher value
# [13] = system: Aerobactin synthetase IucA (Klebsiella pneumoniae hvKP1); test: Biochemical IucA enzyme inhibition primary screen of the Spectrum library (AID 1346200; call rule not given here;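 note: 100% = wells without compound and 0% = wells lacking enzyme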); conditions: malachite green pyrophosphate, A620, at 8 µM, stronger effect = lower value
# [14] = sensitizers of A549 cells to miR-34 induction, primary screen, imaging, A549 dox-inducible miR-34, nuclei and caspase counts (AID 1347080;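 active = compounds whose cell count with miR-34 switched on is under 0.7 times the count with it off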); conditions: A549 miR-34 inducible, Hoechst nuclei count, 48 h
# [15] = target: Mitogen-activated protein kinase 7 (Homo sapiens) (UniProt Q13164); test: ERK5 transactivation activators in reporter cells, primary screen, cell-based, HTS (AID 1508626;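 active = luciferase signal above three times the same-plate solvent-only control wells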;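 note: luciferase driven by Gal4-ERK5 fusion binding five Gal4 sites before minimal TATA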); conditions: HeLa Gal4-ERK5 transactivation, 18 h, at 5 µM, stronger effect = higher value
# [16] = viability rescue of complex I mutant cybrids, primary screen, cell-based, galactose medium, ATP luminescence (AID 1645843;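 active = z-score of at least 1.8 in each of two replicates, scored against plate mean and spread of sample wells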;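 note: positive z means more ATP and so rescue of galactose-driven cybrid death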); conditions: complex I mutant cybrid cells, 72 h, stronger effect = higher value
# [17] = differential killing of epithelial or mesenchymal cells, primary screen, imaging, PC-3E GFP, TEM4-18 mCherry, co-culture (AID 1345086;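 active = compounds killing one labelled cell type while sparing the other, by normalised counts and ratio limits, not self-fluorescent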;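 for all read-outs here: cells exposed to compound for 72 h before imaging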;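 for red/green cell ratio (normalised): normalised mesenchymal count divided by normalised epithelial count so high means epithelial killing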); conditions: imaging cell counts, at 1 µM; for red/green cell ratio (normalised): actives lie on both sides
# [18] = hESC survival regulators, cell-based (AID 493140; call rule not given here;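 note: cells exposed to compounds for four days before counting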); conditions: human embryonic stem cell survival screen; stronger effect = higher value
# [19] = target: NAD(+) hydrolase SARM1 (Homo sapiens) (UniProt Q6SZW1); test: SARM1 TIR NADase inhibitors, cell lysate, NAD-Glo luminescence (AID 1508614;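 active = compound whose remaining NAD level is above about 45 nM, limit read from the data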;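 note: higher remaining NAD means stronger inhibition of SARM1 NADase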); conditions: SAM-TIR HEK293T lysate NADase, at 1 µM, stronger effect = higher value
# [20] = survival rescue of mitochondrial mutant cells in low glucose, primary screen, MELAS cybrids, Rieske KO mouse fibroblasts, CellTiter-Glo (AID 1508586;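 active = mean z-score across replicates of 1.96 or higher in either the MELAS or the Rieske mutant cell line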;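 note: z relative to plate mean and SD of compound and empty wells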)
# [21] = measured here: relative caspase fold change +Dox/-Dox
# [22] = measured here: total cells with miR-34 induction, stronger effect = lower value
# [23] = measured here: total cells without miR-34 induction
# [24] = measured here: epithelial PC-3E GFP cell survival
# [25] = measured here: mesenchymal TEM4-18 mCherry cell survival
# [26] = MELAS cybrid survival, CellTiter-Glo 48 h, stronger effect = higher value
# [27] = Rieske KO mouse fibroblast survival, CellTiter-Glo 72 h
# NAD(+) hydrolase SARM1 (Homo sapiens), sequence (Q6SZW1 whole entry, looked up): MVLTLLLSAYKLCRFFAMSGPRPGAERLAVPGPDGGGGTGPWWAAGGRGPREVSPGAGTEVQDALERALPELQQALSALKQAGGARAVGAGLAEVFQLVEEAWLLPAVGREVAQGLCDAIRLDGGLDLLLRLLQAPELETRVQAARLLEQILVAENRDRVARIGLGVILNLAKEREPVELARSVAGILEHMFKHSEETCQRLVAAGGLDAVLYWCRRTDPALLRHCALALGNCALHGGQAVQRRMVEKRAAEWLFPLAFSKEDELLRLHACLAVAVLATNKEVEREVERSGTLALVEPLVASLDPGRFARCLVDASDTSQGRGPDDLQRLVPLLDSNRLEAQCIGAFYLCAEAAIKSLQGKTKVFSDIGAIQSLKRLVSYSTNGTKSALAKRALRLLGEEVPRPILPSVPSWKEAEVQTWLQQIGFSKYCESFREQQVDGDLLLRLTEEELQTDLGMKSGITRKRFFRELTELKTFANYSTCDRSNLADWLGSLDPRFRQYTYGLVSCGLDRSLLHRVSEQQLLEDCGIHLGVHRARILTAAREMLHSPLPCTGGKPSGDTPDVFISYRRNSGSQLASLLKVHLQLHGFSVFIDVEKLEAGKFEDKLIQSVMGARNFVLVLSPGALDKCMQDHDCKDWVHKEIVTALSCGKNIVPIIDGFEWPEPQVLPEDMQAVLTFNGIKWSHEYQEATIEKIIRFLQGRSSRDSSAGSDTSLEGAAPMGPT
# Mitogen-activated protein kinase 7 (Homo sapiens), sequence (Q13164 whole entry, looked up, the tested form may be a part): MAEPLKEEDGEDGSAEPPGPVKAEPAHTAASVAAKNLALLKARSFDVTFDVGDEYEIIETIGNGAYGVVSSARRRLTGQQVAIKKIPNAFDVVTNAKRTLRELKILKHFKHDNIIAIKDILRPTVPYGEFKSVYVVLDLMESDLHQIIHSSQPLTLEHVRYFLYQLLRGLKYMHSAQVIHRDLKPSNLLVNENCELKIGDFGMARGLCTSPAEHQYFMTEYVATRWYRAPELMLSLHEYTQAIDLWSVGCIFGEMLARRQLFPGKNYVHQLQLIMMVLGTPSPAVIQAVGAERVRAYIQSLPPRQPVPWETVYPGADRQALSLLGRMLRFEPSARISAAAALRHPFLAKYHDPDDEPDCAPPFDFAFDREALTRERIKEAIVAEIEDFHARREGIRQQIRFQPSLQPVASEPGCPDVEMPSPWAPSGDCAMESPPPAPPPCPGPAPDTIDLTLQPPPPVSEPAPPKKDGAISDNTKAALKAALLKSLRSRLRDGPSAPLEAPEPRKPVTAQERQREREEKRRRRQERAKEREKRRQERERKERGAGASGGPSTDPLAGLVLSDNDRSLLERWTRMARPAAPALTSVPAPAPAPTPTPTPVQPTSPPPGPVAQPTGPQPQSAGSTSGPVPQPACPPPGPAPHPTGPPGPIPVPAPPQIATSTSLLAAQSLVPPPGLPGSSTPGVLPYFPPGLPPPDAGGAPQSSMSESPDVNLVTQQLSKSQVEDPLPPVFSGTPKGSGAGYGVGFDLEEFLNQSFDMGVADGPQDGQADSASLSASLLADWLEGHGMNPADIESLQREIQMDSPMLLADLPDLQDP
# 6-phosphogluconate dehydrogenase, decarboxylating (Homo sapiens), sequence (P52209 whole entry, looked up): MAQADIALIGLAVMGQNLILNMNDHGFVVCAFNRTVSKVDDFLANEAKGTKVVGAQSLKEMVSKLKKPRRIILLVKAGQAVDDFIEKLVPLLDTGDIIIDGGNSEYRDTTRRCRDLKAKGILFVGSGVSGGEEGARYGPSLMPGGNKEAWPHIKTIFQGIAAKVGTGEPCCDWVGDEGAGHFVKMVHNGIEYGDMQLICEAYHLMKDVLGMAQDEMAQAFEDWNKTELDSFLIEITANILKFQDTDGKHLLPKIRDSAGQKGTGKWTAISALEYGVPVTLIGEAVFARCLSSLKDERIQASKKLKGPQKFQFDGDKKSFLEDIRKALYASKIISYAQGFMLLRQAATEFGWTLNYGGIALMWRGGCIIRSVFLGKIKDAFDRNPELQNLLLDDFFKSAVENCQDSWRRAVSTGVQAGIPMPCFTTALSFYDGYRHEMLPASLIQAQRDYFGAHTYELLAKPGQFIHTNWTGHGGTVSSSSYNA
structure (smiles),measurement,setting,value
NC(=NCCC[C@H](N)C(=O)O)N[N+](=O)[O-],inhibition,[1],-12.4% and -12.2%
same,score,[2],0.79 and 1.25
same,rescue above control,[3],-0.39 and 5.97
same,cytochrome c release ratio,[4],0.94 and 0.84
same,inhibition of aggregation,[5],34.7% and 12.9%
same,glutamate uptake change,[6],19.3% and -1.48%
same,inclusion score,[7],2
same,aggregation suppression score,[8],1.04 and 1.38
same,period change,[9],0.04 h (inactive)
same,parasite load remaining,[10],100% (inactive)
same,viability,[10],68.5%
same,inhibition,[11],-2% (inactive)
same,inhibition,[12],3.83% (inactive)
same,activity remaining,[13],121% (inactive)
same,fold change,[14]; stronger effect = lower value,1.02 (inactive)
same,fold change,[14]; [21],0.79
same,cell count,[14]; [22],10000
same,cell count,[14]; [23],9830
same,luciferase signal,[15],44 AU (inactive)
same,z-score,[16],0.525 (inactive)
OC[C@@H]1CCCN2CCCC[C@H]12,parasite load remaining,[10],133% (inactive)
same,viability,[10],91.1%
same,inhibition,[12],-5.58% (inactive)
same,red/green cell ratio (normalised),[17],0.92 (inactive)
same,normalised cell number,[17]; [24],0.97
same,normalised cell number,[17]; [25],0.89
same,activity remaining,[13],109% (inactive)
same,luciferase signal,[15],48 AU (inactive)
C[C@]12CCC3C(CC[C@]4(O)C[C@@H](O)CC[C@]34C=O)[C@@]1(O)CCC2C1=CC(=O)OC1 (stereo partly specified),score,[2],1.09
same,rescue above control,[3],6.59
same,cytochrome c release ratio,[4],1.29
same,inhibition of aggregation,[5],62.8%
same,glutamate uptake change,[6],13.8%
same,inclusion score,[7],0
same,aggregation suppression score,[8],1.29
same,inhibition,[12],14.9% (inactive)
same,red/green cell ratio (normalised),[17],0.2 (inactive)
same,normalised cell number,[17]; [24],0.18
same,normalised cell number,[17]; [25],0.04
same,activity remaining,[13],79.3% (inactive)
c1ccc(N=Nc2ccccc2)cc1,inhibition,[1],-11.7%
same,score,[2],0.28
same,rescue above control,[3],6.73
same,cytochrome c release ratio,[4],0.73
same,inhibition of aggregation,[5],88.8%
same,glutamate uptake change,[6],-16%
same,aggregation suppression score,[8],0.313
same,parasite load remaining,[10],103% (inactive)
same,viability,[10],66.9%
same,inhibition,[12],14.4% (inactive)
same,red/green cell ratio (normalised),[17],0.85 (inactive)
same,normalised cell number,[17]; [24],1.3
same,normalised cell number,[17]; [25],1.1
same,activity remaining,[13],103% (inactive)
same,luciferase signal,[15],40 AU (inactive)
COc1ccc2c(c1OC)C(=O)O[C@@H]2[C@H]1c2cc3c(cc2CCN1C)OCO3,survival,[18],7.17 (inactive)
same,parasite load remaining,[10],124% (inactive) and 81.5% (inactive) and 40.1% (inactive)
same,viability,[10],101% and 75.4% and 98.1%
same,inhibition,[12],6.9% (inactive)
same,red/green cell ratio (normalised),[17],1.06 (inactive)
same,normalised cell number,[17]; [24],1.07
same,normalised cell number,[17]; [25],1.13
same,fold change,[14]; stronger effect = lower value,0.884 (inactive)
same,fold change,"[14]; stronger effect = lower value, cell number ratio, induced over uninduced",0.838 (inactive)
same,fold change,[14]; [21],1.51 and 2.25
same,cell count,[14]; [22],8490 and 11200
same,cell count,[14]; [23],10100 and 12700
same,remaining NAD,[19],10 nM (inactive)
same,luciferase signal,[15],84 AU (inactive)
COC(=O)/C(C)=C\CC12OC(C)(C)C3CC(C=C4C(=O)c5c(OC)c6c(c(CC=C(C)C)c5OC431)OC(C)(CCC=C(C)C)C=C6)C2=O (stereo unspecified),inhibition,[12],-0.84% (inactive)
same,activity remaining,[13],98.7% (inactive)
CC(=O)OC1CN2CCC1CC2 (stereo unspecified),inhibition,[1],0.37%
same,score,[2],1.53
same,rescue above control,[3],-10.7
same,cytochrome c release ratio,[4],0.82
same,inhibition of aggregation,[5],22.1%
same,glutamate uptake change,[6],24.5%
same,inclusion score,[7],2
same,aggregation suppression score,[8],1.12
same,inhibition,[12],8.99% (inactive)
same,red/green cell ratio (normalised),[17],0.81 (inactive)
same,normalised cell number,[17]; [24],1.08
same,normalised cell number,[17]; [25],0.87
same,fold change,[14]; stronger effect = lower value,0.909 (inactive)
same,fold change,[14]; [21],0.869
same,cell count,[14]; [22],8550
same,cell count,[14]; [23],9400
same,z-score,[20]; [26],-3.18 (inactive)
same,z-score,[20]; [27],-1.86
same,remaining NAD,[19],10 nM (inactive)
c1ccc2c(c1)[nH]c1cnccc12,inhibition,[12],1.67% (inactive)
same,red/green cell ratio (normalised),[17],1 (inactive)
same,normalised cell number,[17]; [24],0.91
same,normalised cell number,[17]; [25],0.91
same,activity remaining,[13],105% (inactive)
same,luciferase signal,[15],44 AU (inactive)
COc1cc2c(cc1OC)[C@@H]1C(=O)c3ccc(O)c(CC=C(C)C)c3O[C@@H]1CO2,inhibition,[12],-10.7% (inactive)
same,activity remaining,[13],103% (inactive)
C#C[C@]1(O)CC[C@H]2[C@@H]3CCC4=CC(=O)CC[C@]4(C)[C@H]3CC[C@@]21C,parasite load remaining,[10],27.4% (inactive) and 14.2% (inactive)
same,viability,[10],48.6% and 66.5%
same,inhibition,[12],7.17% (inactive)
same,fold change,[14]; stronger effect = lower value,0.927 (inactive) and 0.887 (inactive)
same,fold change,[14]; [21],1.32 and 1.63
same,cell count,[14]; [22],8580 and 9180
same,cell count,[14]; [23],9250 and 10300
same,z-score,[20]; [26],-0.171 (inactive) and 0.217 (inactive)
same,z-score,[20]; [27],-0.0237 and 0.861
same,remaining NAD,[19],10 nM (inactive)
same,luciferase signal,[15],68 AU (inactive)
same,z-score,[16],0.355 (inactive)
CSc1nc(NC(C)C)nc(NC(C)C)n1,inhibition,[12],-9.01% (inactive)
same,activity remaining,[13],98.6% (inactive)
same,luciferase signal,[15],60 AU (inactive)
COc1c2c(c(CC=C(C)C)c3oc(=O)c(-c4ccc(O)cc4)c(O)c13)OC(C)(C)C=C2,inhibition,[12],-5.17% (inactive)
same,activity remaining,[13],104% (inactive)
same,luciferase signal,[15],60 AU (inactive)
